Drawing on PubChem BioAssay (NCI), this text covers growth inhibition for 21 compounds.

Compounds without any hit were thinned out: in the full panel of roughly 79,000, 15% have a hit. Values without a mark were called inactive. The source made the active and inactive calls. Cut-off read from the data, not from the text of the source: active = growth inhibition above about 70%; inactive = the rest.

Experiment [1] can be described thus: NCI Yeast Anticancer Drug Screen. Data for the rad50 strain (AID 155).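 Note: 0% = growth of vehicle-only cultures of the same strain.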 The settings on record: S. cerevisiae rad50 strain growth inhibition; at 50.0 µM; hits give high values. Put shortly: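 Readout: growth inhibition relative to vehicle-treated cultures. Compound exposure was carried out in a genetically defined yeast strain deficient in DNA damage repair.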

A short description of experiment [2]: NCI Yeast Anticancer Drug Screen. Data for the mec2-1 strain (AID 157). The settings on record: S. cerevisiae mec2-1 strain, at 50.0 µM, hits give high values. Put shortly:
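Each compound was tested on mec2-1 yeast, a strain altered in DNA damage repair or cell cycle control. Growth inhibition is reported relative to vehicle.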

Experiment [3] can be described thus: NCI Yeast Anticancer Drug Screen. Data for the sgs1 mgt1 strain (AID 161).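 Note: 0% = growth of cultures given vehicle only.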 The settings on record: S. cerevisiae sgs1 mgt1 strain, at 50.0 µM, hits give high values. Put shortly: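 Genetically altered yeast, compound exposure, growth inhibition relative to vehicle.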
Experiment [4] is described as follows: NCI Yeast Anticancer Drug Screen. Data for the cln2 rad14 strain (AID 165).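 Note: 0% = growth equal to vehicle treated cultures.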 The settings on record: S. cerevisiae cln2 rad14 strain, at 50.0 µM, hits give high values. Summed up: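 Test compounds were added to cln2 rad14 yeast cultures; inhibition of growth was then determined by comparison with vehicle treatment.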
A short description of experiment [5]: NCI Yeast Anticancer Drug Screen. Data for the bub3 strain (AID 167). The settings on record: S. cerevisiae bub3 mutant strain, at 50.0 µM, hits give high values. Summed up:
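Readout: yeast growth inhibition, expressed relative to vehicle-only wells. The test organism is a mutant strain from a panel with lesions in DNA repair or checkpoint genes.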

Experiment [6] can be described thus: NCI Yeast Anticancer Drug Screen. Data for the mlh1 rad18 strain (AID 175). The settings on record: S. cerevisiae mlh1 rad18 strain growth inhibition; at 50.0 µM; hits give high values. Put shortly:
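Inhibition values reflect reduced growth of mutant yeast versus vehicle-treated controls following compound exposure; the mutations affect DNA damage repair.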

For the compound `O=C(O)CC1CC(=O)c2cccn21` (stereo unspecified), the growth inhibition is -4.35% in experiment [1]; 4.85% in experiment [2]; -8.15% in experiment [3]; 3.6% in experiment [4]; 0.8% in experiment [5]; -34% in experiment [6].

Consider `Cn1c(=O)c2ncn(CC3CCCCC3)c2n(C)c1=O`, for which the growth inhibition in experiment [1] was 6.15%; in experiment [2], 11.6%; in experiment [3] it was 5.05%; in experiment [4], -5.9%; in experiment [5] it was 2.05%; in experiment [6] it was -4.95%.

Turning to `NC(=O)C(=O)c1cc(Cl)c(Cl)c(Cl)c1Cl`, the growth inhibition in experiment [1] was -12.3%; in experiment [2], -13.5%; in experiment [3], 12.4%; in experiment [4], -9%; in experiment [5], -5.15%; in experiment [6], -4.15%.

`C[CH2][Ge]([CH2]C)[CH2]C.C[CH2][Ge]([Cl])[CH2]C`: the growth inhibition in experiment [1] is 76.3% (active); in experiment [2], 3.45%; in experiment [3], 52.9%; in experiment [4], -10.2%; in experiment [5] it was 41.8%; in experiment [6], 74.5% (active).

For the compound `NC(=O)C1C=Cc2ccccc21` (stereo unspecified), the growth inhibition in experiment [1] was -6.1%; in experiment [2], -19.3%; in experiment [3], -18.4%; in experiment [4] it was -14.1%; in experiment [5], -16.8%; in experiment [6], -35.6%.

Consider `COc1ccc(-c2cc(=O)c3c([nH]2)CCCC3)cc1`, for which the growth inhibition in experiment [1] was -10.9%; in experiment [2], -6.95%; in experiment [3], -11.2%; in experiment [4], -16.8%; in experiment [5] it was -4.3%; in experiment [6], 5.55%.

Consider `O=C1/C(=C/c2cccc3ccccc23)Cc2ccccc21`, for which the growth inhibition in experiment [1] was -6.55%; in experiment [2], -25.6%; in experiment [3] it was -11.6%; in experiment [4], -5.65%; in experiment [5], 18.1%; in experiment [6], 7.7%.

With `O=C([O][Sb]([O]C(=O)C(Br)Br)([c]1ccccc1)([c]1ccccc1)[c]1ccccc1)C(Br)Br`, the growth inhibition in experiment [1] was 15.7%; in experiment [2], 5%; in experiment [3], 20.6%; in experiment [4], -14.2%; in experiment [5] it was -0.1%; in experiment [6] it was 36.6%.

As to `CCOC(=O)c1[nH]c(CC(=O)O)c(C(=O)OCC)c1C`, the growth inhibition is -6.8% in experiment [1]; 3% in experiment [2]; 9% in experiment [3]; -44.9% in experiment [4]; 3.9% in experiment [5]; 5.1% in experiment [6].

Take `Cc1cc(C)c(CC(=O)NCC(=O)NN)c(C)c1`: the growth inhibition is -7.25% in experiment [1]; -24.9% in experiment [2]; -17.1% in experiment [3]; -13.3% in experiment [4]; -12% in experiment [5]; -28.8% in experiment [6].

On to `O=C(c1cccc(F)c1)c1ccccc1Cc1ccccc1`, for which the growth inhibition is -4.45% in experiment [1]; 4.2% in experiment [2]; -8.05% in experiment [3]; 19.4% in experiment [4]; -3.1% in experiment [5]; -11.4% in experiment [6].

For `C=CC1=C(C)C2=NC1=CC1=NC(=CC3=C(C)C4=C(O)[C@H](C(=O)OC)C(=C5NC(=C2)[C@@H](C)[C@@H]5CCC(=O)O)C4=N3)C(CC)=C1C`, the growth inhibition is 1.65% in experiment [1]; 8.1% in experiment [2]; 31.2% in experiment [3]; 28.1% in experiment [4]; 21.1% in experiment [5]; 5.9% in experiment [6].

As to `O=C(Nc1ccc(Cl)c(Cl)c1)c1ccc(Cl)cc1`, the growth inhibition was 2% in experiment [1]; 11.3% in experiment [2]; 7.65% in experiment [3]; 8.2% in experiment [4]; 19.1% in experiment [5]; 13% in experiment [6].

Regarding `CC(C)C(=NNC(N)=O)C(C)C`, the growth inhibition in experiment [1] was 2.1%; in experiment [2], 2.2%; in experiment [3], -1.35%; in experiment [4], -3.7%; in experiment [5], -6.95%; in experiment [6] it was -8.4%.

As for `COc1ccc(/C=C/C(=O)OCCC(C)C)cc1`, the growth inhibition is 3.7% in experiment [1]; -16.3% in experiment [2]; 3.5% in experiment [3]; 16.9% in experiment [4]; -21.2% in experiment [5]; -16.7% in experiment [6].

`NC1=Nc2ccccc2Sc2nnc(-c3ccc(Cl)cc3)n21`: the growth inhibition in experiment [1] is 1.75%; in experiment [2], -3.25%; in experiment [3], -11.8%; in experiment [4], -3.3%; in experiment [5], -15.2%; in experiment [6], 4.6%.

For the compound `CC(C)(CO)NC(=O)c1ccccc1Br`, the growth inhibition in experiment [1] is -31.9%; in experiment [2], -11.7%; in experiment [3], -8.6%; in experiment [4], 1.55%; in experiment [5] it was -13.9%; in experiment [6], 7.8%.

On to `CCCCN(CCCC)c1c([N+](=O)[O-])c(=O)nc2ccccn12`, for which the growth inhibition in experiment [1] was 21.1%; in experiment [2] it was -3.35%; in experiment [3] it was 5.7%; in experiment [4], 11.7%; in experiment [5], 11.2%; in experiment [6] it was 37.9%.

With `CCC1=CCN2CCC34c5cc(C6(C(=O)OC)CC7CC(CC)CN(CCc8c6[nH]c6ccccc86)C7)c(OC)cc5N(C)C3C(O)(C(=O)OC)C(OC(C)=O)C1C24` (stereo unspecified), the growth inhibition in experiment [1] was 0.2%; in experiment [2], 9.25%; in experiment [3] it was -3.95%; in experiment [4] it was 3.95%; in experiment [5] it was -1.55%; in experiment [6], 10.6%.

For the compound `CCOC(=O)NN(C(=O)OCC)C(C(=O)C1CCCCC1)N(NC(=O)OCC)C(=O)OCC`, the growth inhibition in experiment [1] is 21.4%; in experiment [2] it was -21.6%; in experiment [3], 18.9%; in experiment [4], 11.2%; in experiment [5], -3.55%; in experiment [6], -8.4%.

Turning to `C=C(/C=C/CCCC)NC(=O)OCc1ccccc1`, the growth inhibition was 13.4% in experiment [1]; 12.4% in experiment [2]; 8% in experiment [3]; -39.5% in experiment [4]; 1.25% in experiment [5]; 18.9% in experiment [6].
